Experimental data published in PubChem BioAssay.
Active and inactive are the calls of the source.

Tests used:
[1] = test system: XIP peptide (Xip251-270) binding; assay: XIP fragment 251-270 binding compounds – biochemical, small-molecule microarray, fluorescence 635/667 nm, 0.1 µg/mL protein, primary screen (AID 1182); settings: fluorescent protein binding, 635 nm, higher = more signal, called active from +8 up or from −8 down
XIP peptide (Xip251-270) = assay: compounds binding XIP fragment 251-270 – biochemical, small-molecule microarray, fluorescence 635/667 nm, 0.5 µg/mL protein, primary screen (AID 1183); settings: fluorescence 635 nm, higher = more signal
[2] = blood-stage malaria parasite viability loss – strain 3D7, DAPI fluorescence, 100 nL, primary screen (AID 1184);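 further: parasites grown inside human red blood cells in medium with human serum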; settings: P. falciparum 3D7 growth, 3 d, higher = more signal
[3] = biological target: Homeobox protein Hox-A13 (Mus musculus) (UniProt Q62424); assay: disruptors of Hoxa13 oligonucleotide interaction – biochemical, fluorescence polarization, labeled oligonucleotide, primary screen (AID 1185); settings: Hoxa13:DNA binding, 15 min, higher = more signal, called active from +8 up or from −8 down
Sequence of Homeobox protein Hox-A13 (Mus musculus) (Q62424 whole entry, looked up): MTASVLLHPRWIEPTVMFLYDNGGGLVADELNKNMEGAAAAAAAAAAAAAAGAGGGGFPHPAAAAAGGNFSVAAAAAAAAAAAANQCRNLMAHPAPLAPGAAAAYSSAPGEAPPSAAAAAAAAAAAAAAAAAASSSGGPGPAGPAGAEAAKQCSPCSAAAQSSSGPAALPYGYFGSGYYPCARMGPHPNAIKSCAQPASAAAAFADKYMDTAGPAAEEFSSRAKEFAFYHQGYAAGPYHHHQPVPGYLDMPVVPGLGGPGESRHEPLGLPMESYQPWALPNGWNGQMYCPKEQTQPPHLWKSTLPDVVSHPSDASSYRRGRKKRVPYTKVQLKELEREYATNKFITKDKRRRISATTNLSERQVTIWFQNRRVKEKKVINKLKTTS

SMILES	composite z-score [1]	composite z-score (XIP peptide (Xip251-270))	z-score [2]	z-score [3]
CCN1C(=O)[C@H]2[C@H]3[C@H](O)[C@H](O)CC(=NO[C@@H]4O[C@H](CO)[C@@H](O)[C@H](O)[C@H]4O)[C@H]3CC[C@H]2C1=O	-0.0195 (inactive)	0.263	-0.0716	-0.898 (inactive)
CON=C(C)CCN1CCCc2nc(C)c(C)cc21	-0.0879 (inactive)	0.428	-0.18	-7.51 (inactive)
O=C(NN=C1C[C@@H](O)[C@@H](O)[C@@H]2[C@@H]3C(=O)N(c4ccc(F)cc4F)C(=O)[C@@H]3CC[C@H]12)OCc1ccccc1	0.081 (inactive)	0.653	-0.131	-5.87 (inactive)
O=C1CCCC=C1C(O)COCc1ccccc1 (configuration not stated)	0.253 (inactive)	0.269	-0.674	-3.62 (inactive)
CCOC(=O)CCN1C(=O)[C@H]2[C@H]3[C@H](O)[C@H](O)CC(=NNC(=O)OCc4ccc(OC)cc4)[C@H]3CC[C@H]2C1=O	0.353 (inactive)	0.277	0.144	-3.67 (inactive)
CCOC(=O)[C@H](CC(C)C)NC(=O)CCC1CC(OC(=O)NCc2ccc3c(c2)OCO3)CC2(CCCC(COC(=O)NCCOC)O2)O1 (some centres not stated)	0.685 (inactive)	0.0552	-1.99	-5.34 (inactive)
O=C1C2=CC[C@H]3C(=O)N(c4ccc(F)cc4F)C(=O)[C@H]3[C@H]2[C@H](O)[C@@H]2O[C@H]12	-0.196 (inactive)	0.167	0.569	-0.318 (inactive)
CCc1cc2c(nc1CC)CCN(CCC(C)=NOC(C)CN1CCCCc3nc(C)c(C)cc31)C2 (configuration not stated)	0.531 (inactive)	0.61	-1.86	-7.64 (inactive)
